PubChem BioAssay
Values joined by “and” are separate entries in the source; they are usually repeats but may differ in a detail not shown here. Equal entries are not always repeated. Inconclusive results are not listed. Active and inactive are the calls of the source.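 How the source made its calls, unless noted: active means normalized viability below 100% at a tested concentration; inactive means the rest.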

Key:
[1] = SU-DIPG-XXV glioma cell viability, MIPE5.0 library, qHTS (AID 1347068; cut-off not given, nearly all actives have IC50 up to about 30 µM;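 on IC50: cells exposed to compound for 48 hours before viability readout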)
[2] = liver-stage malaria parasite growth inhibition, primary screen, cell-based, HepG2, luciferase luminescence, HepG2 viability (AID 624349; in the data active means parasite load remaining mostly below about 12%, no sharp cut-off; inactive means mostly above about 10%;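 further: 100% = mean of DMSO negative control wells on the same plate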); conditions: P. berghei liver stage in HepG2, luciferase luminescence, concentration not given here; parasite load remaining: stronger effect = lower value; viability: measured here: HepG2 viability without parasites
[3] = test system: Hepatitis C virus NS3 helicase; assay: HCV NS3 helicase inhibitors, primary screen, biochemical, fluorescence polarization, LOPAC1280 library (AID 687035; in the data active means inhibition above about 37%); conditions: Purified HCV NS3 helicase, Cy5-dT15 ssDNA binding fluorescence polarization; stronger effect = higher value; concentration not given here
[4] = Cy5 fluorescence quenching or enhancement artefacts, artefact control for HCV NS3 helicase inhibitor project, biochemical, LOPAC1280 (AID 687037; call rule not given here); conditions: Cy5-DNA-NS3h complex fluorescence interference counterscreen
[5] = JHH-DIPG-1 glioma cell viability, MIPE5.0 library, CellTiter-Glo luminescence, qHTS (AID 1347067; cut-off not given, nearly all actives have AC50 up to about 26 µM;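 further: cells exposed to compound for 48 hours before readout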); conditions: JHH-DIPG-1 glioma viability, CellTiter-Glo ATP luminescence
[6] = sensitizers of A549 cells to miR-34 induction, primary screen, imaging, A549 dox-inducible miR-34, nuclei and caspase counts (AID 1347080;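 active means compounds whose cell count with miR-34 switched on is under 0.7 times the count with it off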); conditions: A549 miR-34 inducible, Hoechst nuclei count, 48 h
[7] = phospholipid biosynthesis inhibitors in animal cells, primary screen, cell-based, LOPAC library, screen 4 (AID 1347384; call rule not given here); conditions: phospholipid biosynthesis inhibition screen, at 10 µM
[8] = viability rescue of complex I mutant cybrids, primary screen, cell-based, galactose medium, ATP luminescence (AID 1645843;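 active means z-score of at least 1.8 in each of two replicates, scored against plate mean and spread of sample wells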;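 further: positive z means more ATP and so rescue of galactose-driven cybrid death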); conditions: complex I mutant cybrid cells, 72 h, stronger effect = higher value
[9] = SU-DIPG-VI glioma cell viability, MIPE4.0 library, CellTiter-Glo luminescence, qHTS (AID 1347066; cut-off not given, nearly all actives have AC50 up to about 30 µM;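 further: cells exposed to compound for 48 hours before readout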); conditions: CellTiter-Glo ATP luminescence
[10] = molecular target: NAD(+) hydrolase SARM1 (Homo sapiens) (UniProt Q6SZW1); assay: SARM1 TIR NADase inhibitors, cell lysate, NAD-Glo luminescence (AID 1508614;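 active means compound whose remaining NAD level is above about 45 nM, limit read from the data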); conditions: SAM-TIR HEK293T lysate NADase, at 1 µM, stronger effect = higher value
[11] = kinase inhibitors against Plasmodium liver-stage infection, cell-based, known kinase inhibitor set, luminescence, hepatoma host viability (AID 624392; call rule not given here;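 further: infected cells incubated roughly two days before readout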); conditions: Plasmodium liver stage in hepatoma cells, luciferase luminescence, concentration not given here; liver cell % of control: measured here: host liver cell viability; parasite % of control: stronger effect = lower value
[12] = viability loss in pontine glioma line – cell-based, SU-DIPG-XXV, MIPE5.0, CellTiter-Glo, qHTS, dose response (AID 1347065; cut-off not given, nearly all actives have AC50 up to about 26 µM;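 further: cells exposed to compound for 48 hours before ATP readout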); conditions: CellTiter-Glo ATP luminescence
[13] = survival rescue of mitochondrial mutant cells in low glucose, primary screen, MELAS cybrids, Rieske KO mouse fibroblasts, CellTiter-Glo (AID 1508586;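 active means mean z-score across replicates of 1.96 or higher in either the MELAS or the Rieske mutant cell line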;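 further: z relative to plate mean and SD of compound and empty wells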)
[14] = ovarian cancer cell viability with rucaparib, profiling panel, oncology-focused library, rucaparib conditional (AID 1508598); conditions: patient-derived ovarian cancer cells, CellTiter-Glo viability, 144 h, stronger effect = lower value
[15] = stronger effect = lower value, cell number ratio, induced over uninduced
[16] = measured here: relative caspase fold change +Dox/-Dox
[17] = measured here: total cells with miR-34 induction, stronger effect = lower value
[18] = measured here: total cells without miR-34 induction

NAD(+) hydrolase SARM1 (Homo sapiens), sequence (Q6SZW1 whole entry, looked up): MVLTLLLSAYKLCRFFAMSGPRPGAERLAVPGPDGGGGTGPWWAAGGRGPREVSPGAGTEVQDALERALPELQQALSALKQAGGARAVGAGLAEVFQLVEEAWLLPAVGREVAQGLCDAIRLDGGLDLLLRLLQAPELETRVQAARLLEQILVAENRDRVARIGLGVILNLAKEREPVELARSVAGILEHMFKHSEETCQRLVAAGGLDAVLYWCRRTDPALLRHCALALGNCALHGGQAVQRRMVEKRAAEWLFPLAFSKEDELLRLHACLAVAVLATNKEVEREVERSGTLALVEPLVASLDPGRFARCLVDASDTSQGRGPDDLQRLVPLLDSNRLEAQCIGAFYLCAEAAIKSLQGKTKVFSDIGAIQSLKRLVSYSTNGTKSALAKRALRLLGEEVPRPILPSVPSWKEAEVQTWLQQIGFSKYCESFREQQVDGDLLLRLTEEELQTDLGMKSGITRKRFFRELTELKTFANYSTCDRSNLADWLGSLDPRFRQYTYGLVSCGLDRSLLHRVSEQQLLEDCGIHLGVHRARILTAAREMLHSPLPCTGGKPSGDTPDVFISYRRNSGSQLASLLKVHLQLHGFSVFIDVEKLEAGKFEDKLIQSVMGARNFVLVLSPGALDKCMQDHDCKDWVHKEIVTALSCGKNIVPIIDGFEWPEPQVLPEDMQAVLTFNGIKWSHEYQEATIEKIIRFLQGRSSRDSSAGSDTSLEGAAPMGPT

COc1cc2c(NC3CCN(C4CCCCC4)CC3)nc(N3CCCN(C(C)C)CC3)nc2cc1OCCCN1CCCCC1
IC50 [1]: 5.9 µM (active)

CCN1/C(=C/C(C)=O)Sc2ccc(OC)cc21
parasite load remaining [2]: 36.4% (inactive)
viability [2]: 92.3%
inhibition [3]: -4% (inactive)
fluorescence ratio (interference) [4]: 0.9 (inactive)
outcome [5]: inactive
outcome [1]: inactive
fold change [6, 15]: 1.04 (inactive)
fold change [6, 16]: 1.19
cell count [6, 17]: 7360
cell count [6, 18]: 7040
outcome [7]: inactive
z-score [8]: 0.785 (inactive)

CC(C)OC(=O)CCC/C=C\C[C@@H]1[C@@H](/C=C/[C@@H](O)COc2cccc(C(F)(F)F)c2)[C@H](O)C[C@@H]1O
AC50 [9]: 23.5 µM (active)
remaining NAD [10]: 10 nM (inactive)

Cn1cc(-c2ccc(-c3cncc(Cl)c3N3CCC4(CCNC4=O)CC3)cc2)cn1
outcome [5]: inactive
outcome [1]: inactive

CC(C)C[C@H](NC(=O)[C@H](Cc1ccccc1)NC(=O)OCc1ccccc1)C(=O)C=O
outcome [5]: inactive

CC(C)C(=O)Nc1ncc(-c2cc(C(F)F)nn2-c2c(Cl)cccc2Cl)s1
liver cell % of control [11]: 78% and 87.1% and 89.1%
parasite % of control [11]: 2.64% (inactive) and 20.3% (inactive) and 36.7% (inactive)
outcome [9]: inactive

CC1Cc2ccccc2N1C(=O)Cc1nc(N2CCOCC2)cc(=O)[nH]1 (stereo not drawn)
outcome [5]: inactive

N#CN1CCC[C@@H](n2nc(-c3ccc(Oc4ccc(F)cc4F)cc3)c(C(N)=O)c2N)C1
outcome [5]: inactive
outcome [1]: inactive

CCC(=O)N[C@H]1CC[C@H](C(=O)N(C)c2ccc(-c3nc4ccccc4o3)cc2)C1
outcome [9]: inactive
outcome [5]: inactive

CN1CCN(c2ccc(OC(F)(F)F)c(Nc3ncc4c(n3)-c3c(c(C(N)=O)nn3CCO)CC4)c2)CC1
AC50 [12]: 0.118 µM (active)
fold change [6, 15]: 0.983 (inactive)
fold change [6, 16]: 0.326
cell count [6, 17]: 1120
cell count [6, 18]: 1140
z-score ([13]; MELAS cybrid survival, CellTiter-Glo 48 h, stronger effect = higher value): 1.84 (inactive)
z-score ([13]; Rieske KO mouse fibroblast survival, CellTiter-Glo 72 h): -0.694
viability ([14]; at 0.000305 µM, OCI-C5x cells, with rucaparib 10 µM, 100% = cells with rucaparib alone): 119% (inactive)
viability ([14]; at 0.000305 µM, OCI-C5x cells, without rucaparib): 114% (inactive)
viability ([14]; at 0.000305 µM, OCI-P5x cells, with rucaparib 20 µM, 100% = cells with rucaparib alone): 90% (active)
viability ([14]; at 0.000305 µM, OCI-P5x cells, without rucaparib): 84.5% (active)
viability ([14]; at 0.00122 µM, OCI-C5x cells, with rucaparib 10 µM, 100% = cells with rucaparib alone): 125% (inactive)
viability ([14]; at 0.00122 µM, OCI-C5x cells, without rucaparib): 112% (inactive)
viability ([14]; at 0.00122 µM, OCI-P5x cells, with rucaparib 20 µM, 100% = cells with rucaparib alone): 94.4% (active)
viability ([14]; at 0.00122 µM, OCI-P5x cells, without rucaparib): 86.5% (active)
viability ([14]; at 0.00488 µM, OCI-C5x cells, with rucaparib 10 µM, 100% = cells with rucaparib alone): 123% (inactive)
viability ([14]; at 0.00488 µM, OCI-C5x cells, without rucaparib): 105% (inactive)
viability ([14]; at 0.00488 µM, OCI-P5x cells, with rucaparib 20 µM, 100% = cells with rucaparib alone): 88.1% (active)
viability ([14]; at 0.00488 µM, OCI-P5x cells, without rucaparib): 58.9% (active)
viability ([14]; at 0.0195 µM, OCI-C5x cells, with rucaparib 10 µM, 100% = cells with rucaparib alone): 125% (inactive)
viability ([14]; at 0.0195 µM, OCI-C5x cells, without rucaparib): 60% (active)
viability ([14]; at 0.0195 µM, OCI-P5x cells, with rucaparib 20 µM, 100% = cells with rucaparib alone): 78.1% (active)
viability ([14]; at 0.0195 µM, OCI-P5x cells, without rucaparib): 20.2% (active)
viability ([14]; at 0.0781 µM, OCI-C5x cells, with rucaparib 10 µM, 100% = cells with rucaparib alone): 67.6% (active)
viability ([14]; at 0.0781 µM, OCI-C5x cells, without rucaparib): 40.8% (active)
viability ([14]; at 0.0781 µM, OCI-P5x cells, with rucaparib 20 µM, 100% = cells with rucaparib alone): 64.7% (active)
viability ([14]; at 0.0781 µM, OCI-P5x cells, without rucaparib): 14.3% (active)
viability ([14]; at 0.313 µM, OCI-C5x cells, with rucaparib 10 µM, 100% = cells with rucaparib alone): 49.1% (active)
viability ([14]; at 0.313 µM, OCI-C5x cells, without rucaparib): 27.6% (active)
viability ([14]; at 0.313 µM, OCI-P5x cells, with rucaparib 20 µM, 100% = cells with rucaparib alone): 70% (active)
viability ([14]; at 0.313 µM, OCI-P5x cells, without rucaparib): 13.1% (active)
viability ([14]; at 1.25 µM, OCI-C5x cells, with rucaparib 10 µM, 100% = cells with rucaparib alone): 37.5% (active)
viability ([14]; at 1.25 µM, OCI-C5x cells, without rucaparib): 28.9% (active)
viability ([14]; at 1.25 µM, OCI-P5x cells, with rucaparib 20 µM, 100% = cells with rucaparib alone): 73.8% (active)
viability ([14]; at 1.25 µM, OCI-P5x cells, without rucaparib): 13.7% (active)
viability ([14]; at 5 µM, OCI-C5x cells, with rucaparib 10 µM, 100% = cells with rucaparib alone): 40.7% (active)
viability ([14]; at 5 µM, OCI-C5x cells, without rucaparib): 26.6% (active)
viability ([14]; at 5 µM, OCI-P5x cells, with rucaparib 20 µM, 100% = cells with rucaparib alone): 74.1% (active)
viability ([14]; at 5 µM, OCI-P5x cells, without rucaparib): 14.5% (active)

COCCOc1ccc(N2CCN(CCn3ncc4c3nc(N)n3nc(-c5ccco5)nc43)CC2)cc1
outcome [5]: inactive
outcome [1]: inactive

C[C@H]1CC2[C@@H]3CCC4=CC(=O)C=C[C@]4(C)[C@@]3(F)[C@@H](O)C[C@]2(C)[C@@]1(O)C(=O)CO (stereo partly drawn)
outcome [5]: inactive
outcome [1]: inactive

O=C1S/C(=C\c2ccc(OCc3cccc(B(O)O)c3)cc2)C(=O)N1Cc1ccc(F)cc1
IC50 [1]: 23.5 µM (active)

Cc1ccc2cc(-c3c(C)ccc(C(=O)c4c(-c5ccccc5)n(C)n(-c5ccccc5)c4=O)c3N)ccc2n1
outcome [5]: inactive
outcome [1]: inactive

CS(=O)(=O)c1ccc(-c2cnc(NCc3ccco3)n3cnnc23)cc1
AC50 [5]: 20.9 µM (active)
